# Measurements published in PubChem BioAssay AID1159580 (chemical genetic matrix, 2015).
# “And” between values parts separate entries of the source, which are not always exact repeats. Equal values may be shown once. Out of some 5,500 compounds screened, about 2,000 (36%) were called active. About 18% were inconclusive and are not listed. Some of the results follow. Unmarked numbers belong to inactive results. Cut-off read from the data, not from the text of the source: active = normalized growth mostly below about 0.91 (no sharp cut-off); inconclusive = no clear call, values can overlap the other calls; inactive = mostly above about 0.92.
# Experiment: chemical genetic growth profiling, strain panel (AID 1159580);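 note: tested at 20 µM; growth read once vehicle control cultures reached saturation at 30 °C; 1 = growth at the plate median or of vehicle wells; lower values mean less growth of the strain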
# Conditions: growth OD
structure (smiles),measurement,setting,value
CCCCNc1ccc(C(=O)OCCN(C)C)cc1,normalized growth,"S. cerevisiae deletion strains, locus YJR075W, strain HOC1, active compounds read low",1.02
same,normalized growth,"S. cerevisiae deletion strains, locus YKL009W, strain mrt4, active compounds read low",1.02
same,normalized growth,"S. cerevisiae deletion strains, locus YKL068W, active compounds read low",1.01
same,normalized growth,"S. cerevisiae deletion strains, locus YKL085W, strain MDH1 (second series), active compounds read low",1.01
same,normalized growth,"S. cerevisiae deletion strains, locus YKL085W, strain MDH1, active compounds read low",1.01
same,normalized growth,"S. cerevisiae deletion strains, locus YKL160W, strain elf1, active compounds read low",1.03
same,normalized growth,"S. cerevisiae deletion strains, locus YKL190W, strain CNB1, active compounds read low",1.01
same,normalized growth,"S. cerevisiae deletion strains, locus YKR001C, strain vps1, active compounds read low",1.01
same,normalized growth,"S. cerevisiae deletion strains, locus YKR026C, strain gcn3, active compounds read low",1.01
same,normalized growth,"S. cerevisiae deletion strains, locus YKR091W, strain srl3, active compounds read low",1.01
same,normalized growth,"S. cerevisiae deletion strains, locus YLL001W, strain dnm1, active compounds read low",1
same,normalized growth,"S. cerevisiae deletion strains, locus YLL026W, active compounds read low",1.01
same,normalized growth,"S. cerevisiae deletion strains, locus YLL041C, strain sdh2, active compounds read low",0.998
same,normalized growth,"S. cerevisiae deletion strains, locus YLR027C, strain aat2, active compounds read low",1.01
same,normalized growth,"S. cerevisiae deletion strains, locus YLR039C, strain RIC1, active compounds read low",1.14
same,normalized growth,"S. cerevisiae deletion strains, locus YLR058C, strain SHM2, active compounds read low",1.01
same,normalized growth,"S. cerevisiae deletion strains, locus YLR102C, strain apc9, active compounds read low",1.02
same,normalized growth,"S. cerevisiae deletion strains, locus YLR113W, strain HOG1, active compounds read low",0.982
same,normalized growth,"S. cerevisiae deletion strains, locus YLR221C, strain rsa3, active compounds read low",0.975
same,normalized growth,"S. cerevisiae deletion strains, locus YLR258W, strain gsy2, active compounds read low",1.02
same,normalized growth,"S. cerevisiae deletion strains, locus YLR262C, strain YPT6 (second series), active compounds read low",1.05
same,normalized growth,"S. cerevisiae deletion strains, locus YLR262C, strain YPT6, active compounds read low",1.13
same,normalized growth,"S. cerevisiae deletion strains, locus YLR268W, strain sec22, active compounds read low",1.04
same,normalized growth,"S. cerevisiae deletion strains, locus YLR320W, strain mms22, active compounds read low",0.988
same,normalized growth,"S. cerevisiae deletion strains, locus YLR330W, strain CHS5, active compounds read low",1
same,normalized growth,"S. cerevisiae deletion strains, locus YLR342W, strain FKS1 (second series), active compounds read low",1
same,normalized growth,"S. cerevisiae deletion strains, locus YLR342W, strain FKS1, active compounds read low",1.02
same,normalized growth,"S. cerevisiae deletion strains, locus YLR357W, strain rsc2, active compounds read low",1.13
same,normalized growth,"S. cerevisiae deletion strains, locus YLR370C, strain arc18, active compounds read low",1.01
same,normalized growth,"S. cerevisiae deletion strains, locus YLR371W, strain rom2, active compounds read low",1.02
same,normalized growth,"S. cerevisiae deletion strains, locus YLR384C, strain iki3, active compounds read low",1.02
same,normalized growth,"S. cerevisiae deletion strains, locus YLR418C, strain cdc73, active compounds read low",1.01
same,normalized growth,"S. cerevisiae deletion strains, locus YML016C, strain PPZ1, active compounds read low",1
same,normalized growth,"S. cerevisiae deletion strains, locus YML032C, strain rad52, active compounds read low",1.02
same,normalized growth,"S. cerevisiae deletion strains, locus YML120C, strain ndi1, active compounds read low",0.995
same,normalized growth,"S. cerevisiae deletion strains, locus YML124C, strain tub3, active compounds read low",1.02
same,normalized growth,"S. cerevisiae deletion strains, locus YMR058W, strain fet3, active compounds read low",1.02
same,normalized growth,"S. cerevisiae deletion strains, locus YMR078C, strain ctf18, active compounds read low",1.02
same,normalized growth,"S. cerevisiae deletion strains, locus YMR125W, strain sto1, active compounds read low",1.05
same,normalized growth,"S. cerevisiae deletion strains, locus YMR129W, active compounds read low",1.01
same,normalized growth,"S. cerevisiae deletion strains, locus YMR205C, strain PFK2, active compounds read low",1.02
same,normalized growth,"S. cerevisiae deletion strains, locus YMR223W, strain ubp8, active compounds read low",1.01
same,normalized growth,"S. cerevisiae deletion strains, locus YMR231W, strain pep5, active compounds read low",1.02
same,normalized growth,"S. cerevisiae deletion strains, locus YMR307W, strain GAS1, active compounds read low",0.943 and 1.02
same,normalized growth,"S. cerevisiae deletion strains, locus YNL067W, strain RPL9B, active compounds read low",1.01
same,normalized growth,"S. cerevisiae deletion strains, locus YNL071W, strain lat1, active compounds read low",1.02
same,normalized growth,"S. cerevisiae deletion strains, locus YNL128W, strain TEP1, active compounds read low",1.02
same,normalized growth,"S. cerevisiae deletion strains, locus YNL153C, strain GIM3, active compounds read low",1
same,normalized growth,"S. cerevisiae deletion strains, locus YNL175C, strain NOP13, active compounds read low",1.01
same,normalized growth,"S. cerevisiae deletion strains, locus YNL183C, strain NPR1, active compounds read low",0.93
same,normalized growth,"S. cerevisiae deletion strains, locus YNL197C, strain WHI3, active compounds read low",0.982
same,normalized growth,"S. cerevisiae deletion strains, locus YNL209W, strain ssb2, active compounds read low",1.02
same,normalized growth,"S. cerevisiae deletion strains, locus YNL224C, strain SQS1, active compounds read low",0.99
same,normalized growth,"S. cerevisiae deletion strains, locus YNL233W, strain BNI4, active compounds read low",1
same,normalized growth,"S. cerevisiae deletion strains, locus YNL248C, strain rpa49, active compounds read low",1.13 [resistant] (active)
same,normalized growth,"S. cerevisiae deletion strains, locus YNL250W, strain rad50, active compounds read low",0.998
same,normalized growth,"S. cerevisiae deletion strains, locus YNL271C, strain bni1, active compounds read low",1.01
same,normalized growth,"S. cerevisiae deletion strains, locus YNL298W, strain CLA4, active compounds read low",1.02
same,normalized growth,"S. cerevisiae deletion strains, locus YNL307C, strain MCK1, active compounds read low",1.02
same,normalized growth,"S. cerevisiae deletion strains, locus YNL322C, strain KRE1 (second series), active compounds read low",1.01
same,normalized growth,"S. cerevisiae deletion strains, locus YNL322C, strain KRE1, active compounds read low",1.01 and 1.02
same,normalized growth,"S. cerevisiae deletion strains, locus YNR049C, strain mso1, active compounds read low",1.02
same,normalized growth,"S. cerevisiae deletion strains, locus YNR052C, strain pop2, active compounds read low",1.01
same,normalized growth,"S. cerevisiae deletion strains, locus YOL006C, strain TOP1, active compounds read low",0.943
same,normalized growth,"S. cerevisiae deletion strains, locus YOL012C, strain htz1",0.973
same,normalized growth,"S. cerevisiae deletion strains, locus YOL147C, strain pex11, active compounds read low",1.02
same,normalized growth,"S. cerevisiae deletion strains, locus YOR001W, strain rrp6, active compounds read low",0.954
same,normalized growth,"S. cerevisiae deletion strains, locus YOR061W, strain CKA2, active compounds read low",1
same,normalized growth,"S. cerevisiae deletion strains, locus YOR069W, strain VPS5, active compounds read low",1.01
same,normalized growth,"S. cerevisiae deletion strains, locus YOR070C, strain gyp1, active compounds read low",1
same,normalized growth,"S. cerevisiae deletion strains, locus YOR080W, strain dia2, active compounds read low",1
same,normalized growth,"S. cerevisiae deletion strains, locus YOR083W, strain WHI5 (second series), active compounds read low",0.999
same,normalized growth,"S. cerevisiae deletion strains, locus YOR083W, strain WHI5, active compounds read low",1.02
same,normalized growth,"S. cerevisiae deletion strains, locus YOR106W, strain vam3, active compounds read low",1.04
same,normalized growth,"S. cerevisiae deletion strains, locus YOR136W, strain idh2, active compounds read low",1.02
same,normalized growth,"S. cerevisiae deletion strains, locus YOR144C, strain elg1, active compounds read low",1.01
same,normalized growth,"S. cerevisiae deletion strains, locus YOR184W, strain ser1, active compounds read low",1.04
same,normalized growth,"S. cerevisiae deletion strains, locus YOR231W, strain MKK1, active compounds read low",0.995
same,normalized growth,"S. cerevisiae deletion strains, locus YOR265W, strain rbl2, active compounds read low",1.02
same,normalized growth,"S. cerevisiae deletion strains, locus YOR270C, strain vph1, active compounds read low",0.988
same,normalized growth,"S. cerevisiae deletion strains, locus YOR290C, strain snf2, active compounds read low",1.06
same,normalized growth,"S. cerevisiae deletion strains, locus YOR316C, strain cot1, active compounds read low",1.02
same,normalized growth,"S. cerevisiae deletion strains, locus YPL051W, strain arl3, active compounds read low",1.03
same,normalized growth,"S. cerevisiae deletion strains, locus YPL055C, strain LGE1, active compounds read low",1.02
same,normalized growth,"S. cerevisiae deletion strains, locus YPL078C, strain atp4, active compounds read low",1.04
same,normalized growth,"S. cerevisiae deletion strains, locus YPL106C, strain sse1, active compounds read low",1.05
same,normalized growth,"S. cerevisiae deletion strains, locus YPL240C, strain hsp82, active compounds read low",0.998
same,normalized growth,"S. cerevisiae deletion strains, locus YPL241C, strain CIN2, active compounds read low",1
same,normalized growth,"S. cerevisiae deletion strains, locus YPL256C, strain CLN2, active compounds read low",0.964
same,normalized growth,"S. cerevisiae deletion strains, locus YPR119W, strain clb2, active compounds read low",1.01
same,normalized growth,"S. cerevisiae deletion strains, locus YPR141C, strain kar3, active compounds read low",1.02
same,normalized growth,"S. cerevisiae deletion strains, locus YPR163C, strain tif3, active compounds read low",1.02
same,normalized growth,"S. cerevisiae deletion strains, locus YPR167C, strain met16, active compounds read low",1.02
same,normalized growth,"S. cerevisiae deletion strains, strain wtn01, active compounds read low",1.04
same,normalized growth,"S. cerevisiae strains, strain wild type, active compounds read low",1
